Results filed as inconclusive are left out. Active and inactive are the calls of the source. Rule for the calls, unless noted: active = hit-call score of the fitted dose curve at least 0.9, where 1 is the maximum; inconclusive = response in the unintended direction; inactive = score below 0.9.
Tests used:
[1] = molecular target: Nuclear receptor subfamily 1 group I member 3 (Homo sapiens) (UniProt Q14994); assay: ATG_CAR_TRANS: Attagene TRANS-FACTORIAL HepG2 Assay for human Constitutive Androstane Receptor (CAR) (AID 2282969); details: HepG2 Attagene TRANS-FACTORIAL CAR reporter;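 note: activators raise reporter mRNA above DMSO so AC50 marks induction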
In short: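 Readout is reporter mRNA induction, quantified by fluorescent primer extension and capillary electrophoresis after RT-PCR. Cells were HepG2 transiently carrying chimeric NR-Gal4 constructs with GAL4-UAS reporters, treated for 24 h; activity scored upward from DMSO.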

[2] = molecular target: Glucocorticoid receptor (Homo sapiens) (UniProt P04150); assay: ATG_GR_TRANS: Attagene TRANS-FACTORIAL HepG2 Assay for human Glucocorticoid Receptor (GR) (AID 2282978); details: HepG2 Attagene TRANS GR reporter, mRNA transcription;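 note: activators score as hits since higher reporter transcript over DMSO is fitted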
In short: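 Transient MRTU transfection of HepG2 (GAL4-UAS reporters, exogenous NR-GAL4 chimeras), 24 h dosing. Readout: reporter transcript via RT-PCR + capillary electrophoresis fluorescence. Positive direction vs DMSO baseline.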

[3] = molecular target: Oxysterols receptor LXR-beta (Homo sapiens) (UniProt P55055); assay: ATG_LXRb_TRANS: Attagene TRANS-FACTORIAL HepG2 Assay for human Liver X Receptor beta (LXRb) (AID 2282981); details: HepG2 Attagene TRANS GAL4-LXRb reporter, mRNA
In short: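 Cells: HepG2, transiently transfected with GAL4-UAS reporter units plus LXRb-Gal4 fusion. Treatment: 24 h. Detection: reporter mRNA by RT-PCR, 6-FAM labelling, HpaI digestion, capillary electrophoresis.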

[4] = molecular target: human Peroxisome Proliferator-activated Receptor alpha (PPARa), PPARA (gene 5465) (UniProt Q07869); assay: ATG_PPARa_TRANS: Attagene TRANS-FACTORIAL HepG2 Assay for human Peroxisome Proliferator-activated Receptor alpha (PPARa) (AID 2283001)
In short: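 Reporter transcripts from GAL4-UAS units in transfected HepG2 were quantified 24 h after dosing. Detection used reverse transcription, PCR, fluorescent primer extension and capillary electrophoresis, with DMSO as baseline.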

[5] = molecular target: human RAR-related Orphan Receptor gamma (RORg), RORC (gene 6097) (UniProt P51449); assay: ATG_RORg_TRANS: Attagene TRANS-FACTORIAL HepG2 Assay for human RAR-related Orphan Receptor gamma (RORg) (AID 2283011)
In short: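 Chimeric RORg-Gal4 transactivation in transfected HepG2; 24 h exposure; RT-PCR/capillary electrophoresis readout of reporter mRNA, DMSO baseline.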

[6] = molecular target: human Thyroid Receptor alpha (THRa1), THRA (gene 7067) (UniProt P10827); assay: ATG_THRa1_TRANS: Attagene TRANS-FACTORIAL HepG2 Assay for human Thyroid Receptor alpha (THRa1) (AID 2283014)
In short: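 Measured here is mRNA from a GAL4-UAS reporter in transfected HepG2 cells carrying a Gal4-fused receptor, 24 h post-dose. DMSO served as negative control and baseline.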

[7] = molecular target: human Vitamin D Receptor (VDR), VDR (gene 7421) (UniProt P11473); assay: ATG_VDR_TRANS: Attagene TRANS-FACTORIAL HepG2 Assay for human Vitamin D Receptor (VDR) (AID 2283022)
In short: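 Multiplexed TRANS reporter in HepG2; 24 h treatment; reporter mRNA by RT-PCR plus capillary electrophoresis; upregulation scored relative to DMSO.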

[8] = TOX21_p53_BLA_p3_viability: Viability Assessment in the Tox21 HCT-116 p53 Agonism Beta-lactamase Assay, Phase 3 (AID 2283593);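 note: cells exposed to compound for 16 h before reading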
In short: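 Cellular ATP was quantified by CellTiter-Glo luminescence, read after 30 min at room temperature. Beforehand, HCT116 cells (4000/well) received compound 5 h post-seeding, 217-fold diluted from DMSO, then incubated 16 h at 37C.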

[9] = ACEA_ER_AUC_viability: ACEA Biosciences xCELLigence Real-Time Cell Analysis on Estrogen Receptor Agonism for Viability (AID 2283782);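 note: continuous compound exposure with impedance area under curve over 80 h; hit means loss of impedance signal meaning reduced cell growth or viability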
In short: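 T-47D; phenol red-free RPMI1640 + 10% CS-FBS; 8 conc., 1:4 serial, max 100 uM final, ≤0.5% DMSO; n = 2; continuous exposure; impedance monitored to 80 h post-dose; AUC vs DMSO.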

[10] = CCTE_Harrill_HTTr_Viability_MCF7: CCTE's 6-hour Cell Viability Assessment for the High-Throughput Transcriptomics (HTTr) Platform, in MCF-7 cells cultured in DMEM + 10% fetal bovine serum, Harrill Lab (AID 2284010; active = hit-call score of the fitted dose curve at least 0.9, where 1 is the maximum; inactive = score below 0.9)
In short: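 Membrane integrity was scored by high-content imaging of propidium iodide dye exclusion after a 6 h exposure across an eight-point dilution series. Data were fitted bidirectionally relative to DMSO as negative control and baseline.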

[11] = CCTE_Harrill_HTTr_Apoptosis_MCF7: CCTE's 6-hour Apoptosis Assessment for the High-Throughput Transcriptomics (HTTr) Platform, in MCF-7 cells cultured in DMEM + 10% fetal bovine serum, Harrill Lab (AID 2284011; active = hit-call score of the fitted dose curve at least 0.9, where 1 is the maximum; inactive = score below 0.9)
In short: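 Apoptosis in MCF-7 cells grown in DMEM with 10% fetal bovine serum was scored after a six hour exposure by high content imaging of caspase-3/7 activation (CellEvent Caspase 3/7 Green), with DMSO serving as negative control and baseline.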

[12] = molecular target: human RAR-related Orphan Receptor beta (RORb), RORB (gene 6096) (UniProt Q92753); assay: ATG_RORb_TRANS: Attagene TRANS-FACTORIAL HepG2 Assay for human RAR-related Orphan Receptor beta (RORb) (AID 2283010)
In short: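 HepG2 cells were transiently transfected with multiplexed GAL4-UAS reporter units expressing chimeric nuclear receptor–GAL4 proteins, then dosed for 24 h. Reporter mRNA was quantified by RT-PCR with fluorescent labelling and capillary electrophoresis; gain of signal was fitted relative to DMSO.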

[13] = ATG_XTT_Cytotoxicity: Cytotoxicity Assessment in the Attagene TRANS-FACTORIAL HepG2 Assay (AID 2283584);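 for AC50: XTT signal for cell number as viability in transfected HepG2 cells; cells exposed to compound for 24 h before reading; active means loss of viability signal versus DMSO baseline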
In short: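 24 h chemical exposure of reporter-transfected HepG2; XTT signal loss vs DMSO indicates cytotoxicity.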

[14] = TOX21_p53_BLA_p4_viability: Viability Assessment in the Tox21 HCT-116 p53 Agonism Beta-lactamase Assay, Phase 4 (AID 2283597);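 note: hits lower the luminescence signal meaning cytotoxicity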
In short: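 Luminescent ATP readout (CellTiter-Glo, 30 min, room temperature) in the same wells as the p53 bla ratio. HCT116 cells were treated for 16 h at 37C with DMSO-dissolved compounds.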

[15] = molecular target: Nuclear receptor subfamily 4 group A member 2 (Homo sapiens) (UniProt P43354); assay: ATG_NURR1_TRANS: Attagene TRANS-FACTORIAL HepG2 Assay for human Nuclear Receptor Related Protein 1 (NURR1) (AID 2282985); details: HepG2 Attagene TRANS reporter, mRNA readout
In short: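 Cells: HepG2, transiently transfected. Exposure: 24 h. Detection: fluorescence of labelled RT-PCR products separated by capillary electrophoresis; upward fit versus DMSO.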

[16] = molecular target: Retinoic acid receptor RXR-alpha (Homo sapiens) (UniProt P19793); assay: ATG_RXRa_TRANS: Attagene TRANS-FACTORIAL HepG2 Assay for human Retinoid X Receptor alpha (RXRa) (AID 2283012)
In short: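 HepG2 cells transiently transfected with multiplexed GAL4-UAS reporter units and chimeric NR-GAL4 fusions, dosed 24 h. Reporter mRNA measured by RT-PCR, FAM labelling, HpaI digestion and capillary electrophoresis; gain-of-signal fitted relative to DMSO baseline.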

[17] = molecular target: Bile acid receptor (Homo sapiens) (UniProt Q96RI1); assay: ATG_IR1_CIS: Attagene CIS-FACTORIAL HepG2 Assay for human Nuclear Receptor Subfamily 1 Group H Member 4 (NR1H4), IR1 submotif (AID 2282946; active = hit-call score of the fitted dose curve at least 0.9, where 1 is the maximum; inactive = score below 0.9); details: IR1 reporter transcription, actives raise or lower the signal
In short: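 Cells (human HepG2) carry transiently transfected cis-promoter reporter transcription units. Compounds are incubated 24 h, total RNA is reverse-transcribed and amplified, and labelled fragments are resolved by capillary electrophoresis. Curves use DMSO as baseline.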

[18] = ATG_PPRE_CIS: Attagene CIS-FACTORIAL HepG2 Assay for human Peroxisome Proliferator-activated Response Element (PPRE) (AID 2282958; active = hit-call score of the fitted dose curve at least 0.9, where 1 is the maximum; inactive = score below 0.9); details: HepG2 PPRE cis-element reporter, Attagene transcription factor profiling; actives raise or lower the signal
In short: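 Read-out: fluorescent reporter mRNA fragments resolved by capillary electrophoresis after RT-PCR. HepG2 cells carried transiently transfected PPRE-driven cis reporter constructs and were dosed for 24 h; gain or loss of signal fitted relative to DMSO.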

[19] = molecular target: Oxysterols receptor LXR-alpha (Homo sapiens) (UniProt Q13133); assay: ATG_LXRa_TRANS: Attagene TRANS-FACTORIAL HepG2 Assay for human Liver X Receptor alpha (LXRa) (AID 2282980); details: HepG2 Attagene TRANS reporter, LXRa transactivation
In short: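 In this multiplexed TRANS system, compounds act on HepG2 cells carrying GAL4-UAS reporter units and a receptor-GAL4 fusion for 24 h. Induced reporter RNA is amplified, fluorescently labelled and sized by capillary electrophoresis, with DMSO as baseline.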

[20] = molecular target: Peroxisome proliferator-activated receptor gamma (Homo sapiens) (UniProt P37231); assay: ATG_PPARg_TRANS: Attagene TRANS-FACTORIAL HepG2 Assay for human Peroxisome Proliferator-activated Receptor-gamma (PPARg) (AID 2283007)
In short: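 Read-out: reporter mRNA induction, detected by fluorescence after RT-PCR and capillary electrophoresis. Transiently transfected human HepG2 liver cells carrying a chimeric NR-Gal4 construct were dosed for 24 h; activity was fitted upward relative to DMSO.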

Measured: AC50

Peroxisome proliferator-activated receptor gamma (Homo sapiens), sequence (P37231 whole entry, looked up, the tested form may be a part): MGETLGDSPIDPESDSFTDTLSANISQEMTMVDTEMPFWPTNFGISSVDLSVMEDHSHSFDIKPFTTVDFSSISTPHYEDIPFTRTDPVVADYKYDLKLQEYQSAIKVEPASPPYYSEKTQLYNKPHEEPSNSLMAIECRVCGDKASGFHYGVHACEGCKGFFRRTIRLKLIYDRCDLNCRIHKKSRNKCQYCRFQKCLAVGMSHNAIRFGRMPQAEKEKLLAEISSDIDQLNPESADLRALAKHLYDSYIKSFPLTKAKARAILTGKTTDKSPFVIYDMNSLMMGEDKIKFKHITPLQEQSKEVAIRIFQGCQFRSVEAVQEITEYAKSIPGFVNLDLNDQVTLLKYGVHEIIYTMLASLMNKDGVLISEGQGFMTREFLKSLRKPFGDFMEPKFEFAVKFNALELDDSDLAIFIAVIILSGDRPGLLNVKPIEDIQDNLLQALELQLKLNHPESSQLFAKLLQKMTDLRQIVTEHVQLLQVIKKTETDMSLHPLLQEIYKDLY
human Peroxisome Proliferator-activated Receptor alpha (PPARa), PPARA (gene 5465), sequence (Q07869 whole entry, looked up, the tested form may be a part): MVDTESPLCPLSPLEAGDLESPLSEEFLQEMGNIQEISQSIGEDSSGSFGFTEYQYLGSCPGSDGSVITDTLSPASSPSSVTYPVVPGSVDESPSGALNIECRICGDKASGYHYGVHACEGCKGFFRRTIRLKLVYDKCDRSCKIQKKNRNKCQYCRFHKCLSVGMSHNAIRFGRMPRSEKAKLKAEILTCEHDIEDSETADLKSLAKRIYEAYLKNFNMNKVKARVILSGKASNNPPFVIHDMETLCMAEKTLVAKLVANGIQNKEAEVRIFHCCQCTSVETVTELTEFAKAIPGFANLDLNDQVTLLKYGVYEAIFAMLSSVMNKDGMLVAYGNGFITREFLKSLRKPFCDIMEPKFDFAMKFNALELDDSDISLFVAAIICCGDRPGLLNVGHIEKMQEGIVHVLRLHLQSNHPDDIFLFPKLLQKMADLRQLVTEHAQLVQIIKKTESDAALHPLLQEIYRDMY
Retinoic acid receptor RXR-alpha (Homo sapiens), sequence (P19793 whole entry, looked up, the tested form may be a part): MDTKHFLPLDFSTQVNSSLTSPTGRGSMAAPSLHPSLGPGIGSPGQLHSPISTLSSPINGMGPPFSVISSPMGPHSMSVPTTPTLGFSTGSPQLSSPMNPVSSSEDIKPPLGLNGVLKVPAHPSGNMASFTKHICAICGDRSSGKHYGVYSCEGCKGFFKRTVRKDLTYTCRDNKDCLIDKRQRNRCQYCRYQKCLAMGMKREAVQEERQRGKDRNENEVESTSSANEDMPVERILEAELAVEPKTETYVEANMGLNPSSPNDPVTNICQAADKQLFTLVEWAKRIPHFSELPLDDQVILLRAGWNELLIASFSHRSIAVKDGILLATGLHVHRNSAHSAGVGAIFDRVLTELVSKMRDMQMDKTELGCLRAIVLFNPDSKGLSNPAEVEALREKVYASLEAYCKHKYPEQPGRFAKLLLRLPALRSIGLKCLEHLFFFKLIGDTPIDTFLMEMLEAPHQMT
Bile acid receptor (Homo sapiens), sequence (Q96RI1 whole entry, looked up, the tested form may be a part): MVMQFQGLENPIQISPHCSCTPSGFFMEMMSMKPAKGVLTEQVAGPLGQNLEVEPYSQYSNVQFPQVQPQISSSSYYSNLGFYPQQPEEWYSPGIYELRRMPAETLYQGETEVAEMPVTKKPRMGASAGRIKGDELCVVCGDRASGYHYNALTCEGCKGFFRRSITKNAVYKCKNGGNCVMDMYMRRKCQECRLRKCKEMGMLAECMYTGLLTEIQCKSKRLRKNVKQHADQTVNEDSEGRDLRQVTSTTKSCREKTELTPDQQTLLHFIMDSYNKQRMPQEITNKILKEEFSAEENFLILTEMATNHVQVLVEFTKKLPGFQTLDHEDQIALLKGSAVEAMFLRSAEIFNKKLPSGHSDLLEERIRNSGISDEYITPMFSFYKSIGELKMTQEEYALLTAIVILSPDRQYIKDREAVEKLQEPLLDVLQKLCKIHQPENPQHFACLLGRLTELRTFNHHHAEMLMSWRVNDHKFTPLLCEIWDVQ
human Thyroid Receptor alpha (THRa1), THRA (gene 7067), sequence (P10827 whole entry, looked up, the tested form may be a part): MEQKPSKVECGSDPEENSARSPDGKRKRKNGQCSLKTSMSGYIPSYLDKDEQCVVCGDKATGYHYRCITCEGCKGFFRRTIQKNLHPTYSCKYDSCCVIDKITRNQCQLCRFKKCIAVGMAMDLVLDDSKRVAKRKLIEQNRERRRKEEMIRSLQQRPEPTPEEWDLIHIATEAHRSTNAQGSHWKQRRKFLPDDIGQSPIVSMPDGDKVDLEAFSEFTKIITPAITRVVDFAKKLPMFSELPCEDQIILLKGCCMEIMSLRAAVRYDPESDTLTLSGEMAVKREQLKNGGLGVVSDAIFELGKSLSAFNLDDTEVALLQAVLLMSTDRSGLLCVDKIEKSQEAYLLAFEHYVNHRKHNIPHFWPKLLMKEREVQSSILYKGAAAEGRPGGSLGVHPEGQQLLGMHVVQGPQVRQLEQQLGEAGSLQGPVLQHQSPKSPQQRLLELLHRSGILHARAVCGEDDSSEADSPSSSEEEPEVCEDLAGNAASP
human RAR-related Orphan Receptor beta (RORb), RORB (gene 6096), sequence (Q92753 whole entry, looked up, the tested form may be a part): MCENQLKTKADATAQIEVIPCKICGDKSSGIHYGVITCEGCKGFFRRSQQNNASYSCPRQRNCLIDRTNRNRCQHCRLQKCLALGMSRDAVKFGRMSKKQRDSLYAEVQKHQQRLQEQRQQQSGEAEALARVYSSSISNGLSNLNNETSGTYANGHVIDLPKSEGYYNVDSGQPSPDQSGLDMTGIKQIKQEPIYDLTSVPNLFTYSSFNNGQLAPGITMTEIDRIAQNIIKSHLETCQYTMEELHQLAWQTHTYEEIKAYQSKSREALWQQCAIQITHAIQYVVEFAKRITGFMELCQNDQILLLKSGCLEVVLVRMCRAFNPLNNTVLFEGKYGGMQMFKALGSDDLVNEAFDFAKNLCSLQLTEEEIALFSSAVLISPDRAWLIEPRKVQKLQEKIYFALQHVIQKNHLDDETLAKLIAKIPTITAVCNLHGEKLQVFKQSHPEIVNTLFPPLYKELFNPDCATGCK
human RAR-related Orphan Receptor gamma (RORg), RORC (gene 6097), sequence (P51449 whole entry, looked up, the tested form may be a part): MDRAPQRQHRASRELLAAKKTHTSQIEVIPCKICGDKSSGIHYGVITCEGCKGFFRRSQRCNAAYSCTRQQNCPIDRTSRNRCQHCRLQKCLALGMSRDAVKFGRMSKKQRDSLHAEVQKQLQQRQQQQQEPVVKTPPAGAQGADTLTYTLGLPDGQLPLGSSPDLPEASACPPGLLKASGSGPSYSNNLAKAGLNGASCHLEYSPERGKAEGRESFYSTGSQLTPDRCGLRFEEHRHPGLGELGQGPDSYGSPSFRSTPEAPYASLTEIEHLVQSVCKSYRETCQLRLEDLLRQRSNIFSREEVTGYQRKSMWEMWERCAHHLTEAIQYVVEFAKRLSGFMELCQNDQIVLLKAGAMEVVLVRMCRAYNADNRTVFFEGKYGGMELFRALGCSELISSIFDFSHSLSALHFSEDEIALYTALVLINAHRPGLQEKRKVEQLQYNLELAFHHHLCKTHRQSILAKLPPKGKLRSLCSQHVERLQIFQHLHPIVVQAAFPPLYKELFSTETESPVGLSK
Oxysterols receptor LXR-alpha (Homo sapiens), sequence (Q13133 whole entry, looked up, the tested form may be a part): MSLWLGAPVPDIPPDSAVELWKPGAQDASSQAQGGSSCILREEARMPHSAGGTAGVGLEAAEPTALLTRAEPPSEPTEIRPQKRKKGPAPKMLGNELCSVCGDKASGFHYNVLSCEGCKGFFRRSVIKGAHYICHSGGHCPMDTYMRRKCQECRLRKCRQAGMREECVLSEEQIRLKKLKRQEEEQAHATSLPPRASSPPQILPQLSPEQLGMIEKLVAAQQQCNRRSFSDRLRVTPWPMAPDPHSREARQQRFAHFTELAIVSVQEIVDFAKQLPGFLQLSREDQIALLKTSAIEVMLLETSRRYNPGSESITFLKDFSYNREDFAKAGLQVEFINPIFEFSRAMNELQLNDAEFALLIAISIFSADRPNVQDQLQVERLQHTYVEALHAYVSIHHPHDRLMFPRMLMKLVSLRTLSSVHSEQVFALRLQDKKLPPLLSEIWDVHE
Oxysterols receptor LXR-beta (Homo sapiens), sequence (P55055 whole entry, looked up, the tested form may be a part): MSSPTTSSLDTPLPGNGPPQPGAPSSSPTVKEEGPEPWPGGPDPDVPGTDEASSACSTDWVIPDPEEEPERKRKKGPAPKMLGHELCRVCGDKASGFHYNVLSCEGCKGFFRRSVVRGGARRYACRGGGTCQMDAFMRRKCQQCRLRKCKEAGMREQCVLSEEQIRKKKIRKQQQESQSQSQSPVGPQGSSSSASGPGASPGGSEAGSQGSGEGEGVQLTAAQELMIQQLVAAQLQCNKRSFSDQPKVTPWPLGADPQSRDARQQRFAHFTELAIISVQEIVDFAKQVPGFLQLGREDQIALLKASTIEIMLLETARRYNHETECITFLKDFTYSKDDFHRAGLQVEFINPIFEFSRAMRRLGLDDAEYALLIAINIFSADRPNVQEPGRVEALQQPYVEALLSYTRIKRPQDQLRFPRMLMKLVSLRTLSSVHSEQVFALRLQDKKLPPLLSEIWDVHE
Nuclear receptor subfamily 1 group I member 3 (Homo sapiens), sequence (Q14994 whole entry, looked up, the tested form may be a part): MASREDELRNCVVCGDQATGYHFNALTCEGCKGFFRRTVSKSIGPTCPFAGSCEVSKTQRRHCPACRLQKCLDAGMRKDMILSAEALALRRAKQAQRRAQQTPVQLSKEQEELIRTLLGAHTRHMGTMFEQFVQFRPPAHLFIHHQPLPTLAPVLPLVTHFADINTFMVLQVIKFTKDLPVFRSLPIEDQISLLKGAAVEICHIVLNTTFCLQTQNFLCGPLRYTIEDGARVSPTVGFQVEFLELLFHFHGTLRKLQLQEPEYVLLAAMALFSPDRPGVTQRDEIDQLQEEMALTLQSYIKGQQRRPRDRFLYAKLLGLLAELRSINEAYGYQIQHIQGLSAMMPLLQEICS

CCC(C)=NO
inactive: [1] | [2] | [3] | [4] | [5] | [6] | [7] | [8] | [9] | [10] | [11]

C=CCOC(=O)C(=C)C
inactive: [2] | [12] | [7] | [13] | [8] | [14] | [9]

CCCCC(CC)COC(=O)CS (stereo unspecified)
inactive: [2] | [15] | [4] | [16] | [7] | [8] | [14] | [9]

CC/C=C\CC/C=C/C(OCC)OCC
active: [9] 82.5 µM
inactive: [1] | [3] | [15] | [4] | [12] | [5] | [6] | [14]

C=CCOCC(CC)(CO)COCC=C
inactive: [1] | [3] | [5] | [6] | [8] | [14] | [9]

CNC[C@H](O)[C@@H](O)[C@H](O)[C@H](O)CO
inactive: [17] | [4] | [12] | [7] | [8]

CCCCCC1CCCC(=O)O1 (stereo unspecified)
inactive: [17] | [18] | [1] | [2] | [19] | [20] | [16] | [7] | [14] | [9]

COC(=O)CCSCCC(=O)OC
inactive: [17] | [2] | [3] | [6] | [13]

Brc1ccc(Oc2ccc(Br)cc2)cc1
inactive: [1] | [19] | [15] | [5] | [6] | [7] | [8] | [14] | [10] | [11]
active: [9] 65.4 µM

Nc1nnc(-c2ccc([N+](=O)[O-])o2)o1
inactive: [18] | [3] | [15] | [4] | [20] | [8] | [14]
active: [13] 159 µM

COc1c2occc2cc2ccc(=O)oc12
inactive: [12] | [6] | [13] | [8] | [14] | [9] | [10] | [11]

CCC(C)C1N=C(C)C(C)S1 (stereo unspecified)
inactive: [2] | [19] | [3] | [6] | [13] | [14]

CC(=O)c1nccs1
inactive: [18] | [1] | [2] | [19] | [3] | [20] | [6] | [13] | [8]

CC(C)CC(=O)O
inactive: [18] | [1] | [2] | [12] | [7] | [8] | [14] | [9] | [10] | [11]

c1cc(N(CC2CO2)CC2CO2)ccc1Cc1ccc(N(CC2CO2)CC2CO2)cc1 (stereo unspecified)
inactive: [18] | [2] | [19] | [20] | [16] | [7] | [8] | [14]
active: [17] 27.6 µM | [15] 70.9 µM

NC(=O)c1ccc([N+](=O)[O-])cc1Cl
inactive: [17] | [18] | [2] | [20] | [12] | [6] | [13]

From PubChem BioAssay (EPA / NIEHS)
